Source: PubChem BioAssay
Shown are actives, neighbours in structure and some others; about 19% of the full set was active somewhere.
S-ASM inh: blocks human secretory acid sphingomyelinase; Potency, µM (series often up to 57.5 µM), for inactives: at the top dose activity change, negative = inhibition, actives largely listed as inhibitors; placental ASM, HMU-PC fluorogenic substrate, 60 min; hit rate 0.006% among 340,000; AID 504937; P17405; further: potency means the concentration at half of the fitted maximal effect
Target sequence (P17405 47-631 limits assumed): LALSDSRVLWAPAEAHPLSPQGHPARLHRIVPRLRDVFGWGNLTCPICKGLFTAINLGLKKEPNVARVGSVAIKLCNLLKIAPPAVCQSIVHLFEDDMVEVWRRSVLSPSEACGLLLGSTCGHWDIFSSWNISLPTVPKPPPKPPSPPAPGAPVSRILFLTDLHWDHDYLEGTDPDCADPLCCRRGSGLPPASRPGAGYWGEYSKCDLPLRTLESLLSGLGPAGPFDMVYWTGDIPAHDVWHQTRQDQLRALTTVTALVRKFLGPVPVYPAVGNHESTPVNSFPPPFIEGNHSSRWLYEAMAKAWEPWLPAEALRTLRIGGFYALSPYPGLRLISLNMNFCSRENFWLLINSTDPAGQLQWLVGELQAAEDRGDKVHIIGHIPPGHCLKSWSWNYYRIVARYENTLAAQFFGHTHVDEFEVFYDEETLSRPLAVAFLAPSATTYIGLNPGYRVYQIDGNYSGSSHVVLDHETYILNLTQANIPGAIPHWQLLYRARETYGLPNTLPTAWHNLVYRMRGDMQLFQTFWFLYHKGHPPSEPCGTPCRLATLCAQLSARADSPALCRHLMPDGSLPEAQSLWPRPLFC
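Human placenta-derived ASM enzyme was preincubated with compound for 10 minutes at room temperature, then given fluorogenic substrate HMU-PC0 (9 uM final) for 60 minutes at 37 °C; a pH 10 stop preceded fluorescence reading at Ex 386/Em 447 nm.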
HepG2 viability: kills HepG2 cells in TGF-b inhibitor counter-screen | HepG2 CAGA-GFP viability, ATP luminescence, 18 h | Potency, µM (series often up to 46.1 µM), without a hit: at the top dose activity change, negative = cytotoxicity, actives largely listed as cytotoxic | hit rate 0.76% among 410,000 | AID 588856; further: potency means the concentration at half of the fitted maximal effect
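HepG2 CAGA-GFP cells (1000/well, DMEM with 1% FBS) received compound, then TGF-beta at 500 pg/mL final, and were incubated 18 hours at 37 degrees C. Viability was read by CellTiter-Glo luminescence. Media-only wells were set as complete cell-killing and DMSO as no toxicity.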
TGFb SMAD3 inh: inhibitors of TGF-b signaling | HepG2 CAGA-GFP TGF-b/SMAD3 reporter, GFP fluorescence, 18 h; TGF-beta stimulated, 500 pg/mL final | Potency, µM (highest dose often 46.1 µM), inactives show top-dose activity, negative = inhibition, most hits filed as inhibitors | hit rate 1.2% among 410,000; further: potency means the concentration at half of the fitted maximal effect; on the % scale 0 is the no-effect control and ±100 the full control effect; nearly all actives have a fitted effect of over 65% in size
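Per well, imaged GFP fluorescence of HEPG2 CAGA-GFP cells gives the signal; cells get compound, then TGF-beta (500 pg/mL final), 18 h at 37 degrees C; %Activity versus -TGF-beta and +DMSO controls.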
TDP1 cell CPT: DT40-hTDP1 cell growth loss with CPT; chicken DT40 Tdp1-/-;hTDP1 cells + 20 nM CPT, ATP luminescence, 48 h; Potency, µM (highest dose often 46.2 µM), for inactives: top-dose activity change, negative = growth inhibition, hits mostly inhibitors; hit rate 12% among 420,000; further: potency means the concentration at half of the fitted maximal effect; on the % scale 0 is the no-effect control and ±100 the full control effect; nearly all actives have a fitted effect of over 55% in size
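Chicken DT40 Tdp1-/- cells stably complemented with human TDP1 were seeded at 400 cells/well in medium containing 20 nM camptothecin, exposed to pin-transferred compounds, and grown at 37 °C for at least 48 hr. Viability was read as ATP luminescence.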
TDP1 cell noCPT: qHTS for Inhibitors of human tyrosyl-DNA phosphodiesterase 1 (TDP1): qHTS in cells in absence of CPT | DT40 Tdp1-/- hTDP1 cells, no CPT, ATP luminescence, 48 h | Potency, µM (highest dose often 46.2 µM), without a hit: top-dose activity change, negative = growth inhibition, most hits filed as inhibitors | hit rate 15% among 420,000; further: potency means the concentration at half of the fitted maximal effect; on the % scale 0 is the no-effect control and ±100 the full control effect; nearly all actives have a fitted effect of over 55% in size
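Readout: luminescence from CellTiter-Glo after 30 min in the dark at RT. Cells: DT40 Tdp1-/- with stable hTDP1, 400/well. Exposure: compounds alone, ≥48 hr, 37 °C.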
IL-1B inflam inh: inhibitors of inflammasome signaling (IL-1 beta secretion); THP-1 LPS/ATP IL-1B secretion, AlphaLISA, 16 h; hits give low values; activity change, % at 57.5 µM; hit rate 4.7% among 360,000; AID 743279; in the data active means activity change below about -50%; inconclusive means mostly about -30% to -49%; further: on the % scale 0 is the no-effect control and ±100 the full control effect
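Secreted IL-1B measured by AlphaLISA bead assay after 16 h compound exposure of THP-1 cells; compounds (final up to 57.5 uM) added 1 h before LPS (250 ng/mL) and ATP (1.25 mM) stimulation; lower signal means less secretion.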
The depositor's hits bear a star; ? = inconclusive; . = no result shown. Unless noted, the call rests on the fitted dose curve; in most records, active means well fitted curve in the direction sought with a large enough effect; inconclusive means small, poorly fitted or top-dose-only effect, or another doubt; inactive means no such curve, though single readings can be large; an effect the other way counts as inactive or inconclusive.

SMILES | S-ASM inh | HepG2 viability | TGFb SMAD3 inh | TDP1 cell CPT | TDP1 cell noCPT | IL-1B inflam inh
CC(C)(C)C(=O)OC1=CN(Cc2ccccc2)S(=O)(=O)c2ccccc21 | . | -6% | -25% | -22% | ? | .
CNC(=O)Oc1cccc2c1OC(C)(C)C2 | . | . | . | 2% | -20% | .
O=c1[nH]c2ccccc2n1C1CCN(Cc2ccc(-c3nc4ccc(F)cc4nc3-c3ccccc3)cc2)CC1 | . | . | . | 4.1µM* | 6.5µM* | -61*
Cc1[nH]c2ccccc2c1CN1CCCCC1 | 0% | -14% | -36% | 1.6µM* | 3.7µM* | -11
COc1ccc(N2C(=O)CC(N3CCC(n4c(=O)[nH]c5ccccc54)CC3)C2=O)cc1 (stereo unspecified) | -3% | 29% | -7% | ? | ? | 31
COc1ccccc1OP(=O)(Nc1cccnc1)Oc1ccccc1OC | 5% | -21% | -8% | ? | 12µM* | 3
CS(=O)(=O)OCC(O)C(O)COS(C)(=O)=O (stereo unspecified) | . | . | . | 13µM* | 11µM* | .
O=C(c1ccccc1F)c1cn(CC(=O)N2CCCCC2)c2ccccc12 | -1% | -3% | 6% | -7% | -25% | 1
CC(=O)N1N=C2C3CCN(CC3)C2C1c1ccc(F)cc1 (stereo unspecified) | 1% | 4% | 1% | 3% | ? | 0
COc1ccc([C@@H]2COc3c(ccc4c3C=CC(C)(C)O4)C2)c(OC)c1 | -1% | -6% | 6% | 2% | 6% | -10
COc1nc(N)nc2c1ncn2[C@@H]1O[C@H](CO)[C@@H](O)[C@@H]1O | . | . | . | ? | -26% | .
CC(C)CCP(=O)(O)c1ccccc1 | -2% | 8% | -4% | 0% | 3% | 15
O=C(CCN1CC1)OCCOC(=O)CCN1CC1 | 2% | 0% | 1% | 5.2µM* | 4.6µM* | -3
COC(=O)CCC(=O)Nc1sc(Cc2ccccc2)c(C)c1C(N)=O | 0% | -19% | -18% | 12µM* | 23µM* | 23
COC(=O)C1=C(c2ccc(OC)c(OC)c2)C[C@@H]2CC[C@H]1N2C(=O)NCCc1ccccc1 | -1% | 0% | 5% | -27% | ? | 25
c1cncc(C2CC(c3cccs3)n3ncnc3N2)c1 (stereo unspecified) | 6% | -5% | 6% | -21% | -1% | 28
c1ccc2c(c1)sc1ccccc12 | . | . | . | ? | -26% | .
NC(CCc1ccccc1)c1csc(NC(=O)Nc2ccccc2Oc2ccccc2)n1 (stereo unspecified) | . | 10µM* | ? | 6.5µM* | 6.5µM* | -79*
COC(=O)C1=C(c2cccc3c2S(=O)(=O)c2ccccc2-3)C[C@@H]2CC[C@H]1N2C(=O)N1CCc2cc(OC)c(OC)cc2C1 | ? | -19% | -1% | 21µM* | 21µM* | -17
Cc1ccc(-n2c(C)nc3cc(Cl)ccc3c2=O)nc1 | 2% | -4% | 0% | -6% | 13% | 16
CCCCC/C(=N/O)c1c(C)[nH]c2ccccc12 | -4% | 0% | -20% | -27% | ? | -62*
CC12CCC3C(CC=C4CC(O)CCC43C)C1C/C(=C\c1ccccc1F)C2=O (stereo unspecified) | -3% | -5% | -4% | ? | 23µM* | 23
